Assay outcomes: PubChem, National Center for Advancing Translational Sciences (NCATS)
RORg inh: blocks mouse ROR gamma transcriptional activity; 5.4% of 310,000 active; Potency, µM (titrated, usually from 53.6 µM), actives largely listed as inhibitors; Drosophila S2 Gal4-RORgamma UAS-luciferase reporter, 20 h; AID 2551; note: nearly all actives have a fitted effect of over 60% in size
Target sequence (P51450 whole entry, looked up, the tested form may be a part): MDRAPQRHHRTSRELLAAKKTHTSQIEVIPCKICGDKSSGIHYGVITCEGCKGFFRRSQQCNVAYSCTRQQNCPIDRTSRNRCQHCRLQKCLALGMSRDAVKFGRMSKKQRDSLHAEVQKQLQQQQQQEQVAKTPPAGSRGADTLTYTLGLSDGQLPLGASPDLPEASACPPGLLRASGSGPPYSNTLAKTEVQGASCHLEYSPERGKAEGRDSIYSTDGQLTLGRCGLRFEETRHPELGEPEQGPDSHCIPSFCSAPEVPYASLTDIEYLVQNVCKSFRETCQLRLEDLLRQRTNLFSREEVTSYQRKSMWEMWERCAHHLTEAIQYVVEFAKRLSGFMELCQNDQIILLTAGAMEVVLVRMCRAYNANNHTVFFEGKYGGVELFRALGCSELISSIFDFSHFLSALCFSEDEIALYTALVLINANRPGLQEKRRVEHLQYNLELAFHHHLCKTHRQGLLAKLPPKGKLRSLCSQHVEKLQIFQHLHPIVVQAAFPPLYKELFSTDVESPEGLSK
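Using a luciferase readout, inhibitors were identified by reduced reporter activity in Drosophila cells coexpressing a copper-inducible Gal4–ROR gamma fusion and UAS-driven Photinus luciferase, incubated 20 hr after 700 uM copper sulfate.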
Tau ThT inhib: inhibitors of human tau fibril formation, thioflavin T binding. AID 1460. 2.1% of 270,000 active. P10636. recombinant tau K18 P301L, heparin-induced fibrillization, ThT fluorescence. Potency, µM (series often up to 57.4 µM), actives largely listed as inhibitors; note: nearly all actives have a fitted effect of over 55% in size
Target sequence (P10636 561-689 P618L limits assumed): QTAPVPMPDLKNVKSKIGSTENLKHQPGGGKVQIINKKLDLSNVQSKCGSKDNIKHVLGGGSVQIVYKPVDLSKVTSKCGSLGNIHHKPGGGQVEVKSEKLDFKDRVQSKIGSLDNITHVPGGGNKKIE
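Heparin-induced (20 uM) aggregation of recombinant human K18 P301L tau, 15 uM unlabeled with 0.24 uM labeled, pH 7 acetate buffer, 6 hr at 37 C with compound. Fibrils quantified by 30 uM ThT fluorescence after 1 hr ambient incubation.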
Tau FP inhib: tau fibrillization inhibition (FP) | K18 P301L tau heparin fibrillization, Alexa594 FP, 6 h | Potency, µM (series often up to 57.7 µM), most hits filed as inhibitors | 0.39% of 280,000 active | AID 1468; note: nearly all actives have a fitted effect of over 55% in size
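FP of Alexa 594-tau after heparin (20 uM) induction. Substrate: human K18 P301L, 15 uM unlabeled, 0.24 uM labeled. Buffer 100 mM sodium acetate pH 7. 6 hr, 37 C.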
VP16 counter: inhibits Gal4-VP16 luciferase reporter, ROR gamma counter-screen | Drosophila S2 Gal4-VP16 UAS-luciferase, luminescence, 20 h | Potency, µM (top dose mostly 53.6 µM), usual class: inhibitors | 3.5% of 310,000 active | AID 2546;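 note: Gal4-VP16 expression switched on by copper sulfate through the metallothionein promoter; nearly all actives have a fitted effect of over 50% in size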
Tau fluor counter: counter-screen for tau fibril formation inhibitors. Potency, µM (titrated, usually from 57.7 µM). 0.93% of 280,000 active. tau K18 P301L Alexa594 fluorescence, heparin fibrillization; note: nearly all actives have a fitted effect of over 55% in size
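Human tau K18 P301L (15 uM unlabeled, 0.24 uM Alexa 594-labeled) in 100 mM sodium acetate pH 7 with 20 uM heparin, 6 hr at 37 C. ThT 30 uM added, 1 hr ambient; Alexa 594 FP and total fluorescence read at 555/632 nm.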
A number is an active result; . = inactive; ? = inconclusive; / = not tested or not shown; [ ] = dose if it differs, or a comment. Sampled rows, rich in hits. Any-hit rate of the full collection: about 7.3%. Calls come from the whole dose curve; as a rule, active = well fitted curve in the direction sought with a large enough effect; inconclusive = small, poorly fitted or top-dose-only effect, or another doubt; inactive = no such curve, though single readings can be large; an effect the other way counts as inactive or inconclusive.

SMILES	RORg inh	Tau ThT inhib	Tau FP inhib	VP16 counter	Tau fluor counter
Cc1ccc2[nH]c3c(N4CCN(Cc5ccccc5)CC4)ncnc3c2c1	?	?	?	3.55µM	?
C/C(=N\NC(=O)c1ccc(Br)cc1)C1C(=O)c2ccccc2C1=O	3.98µM	3.98µM	?	3.55µM	?
Cc1ccc(CN2CCN(C3CCN(C(=O)OC(C)(C)C)CC3)C(=O)C2=O)cc1	/	.	.	/	.
c1ccc2c(c1)Nc1ccncc1S2	.	?	.	.	?
COc1ccc2c(c1)O[C@@H](c1cccc(C(F)(F)F)c1)[C@H](OC(=O)Nc1cc(OC)c(OC)c(OC)c1)C2=O	.	.	.	.	.
O=C(O)CN(CC(=O)O)Cc1cc2c(-c3ccccc3C(=O)O)c3cc(CN(CC(=O)O)CC(=O)O)c(=O)cc-3oc2cc1O	.	?	22µM	.	.
Cc1cc(=O)[nH]c2c(C)cc(S(=O)(=O)N3CCCCC3)cc12	5.6µM	/	/	.	/
COc1ccc(Nc2cc(C(=O)NCCCN3CCN(c4ccccc4F)CC3)c3ccccc3n2)c(OC)c1	/	?	.	/	7.08µM[quencher]
COCCNS(=O)(=O)c1ccc(Cl)c(C(=O)NC2CCN(Cc3ccccc3)CC2)c1	.	/	/	.	/
N#C/C(N)=C(/C#N)N=Cc1cccc(Cl)c1	.	/	.	.	?
CC1(C)C(=O)NC2=C1C(=O)C(=O)c1ccccc12	1.4µM	18µM	?	2.8µM	.
Cn1c(=O)c2c(-c3ccccc3Cl)n(-c3cc(Cl)ccc3O)cc2n(C)c1=O	/	.	.	/	?
Cc1ccccc1Cc1c(C)nc2nc(SCC(=O)N(C)c3ccccc3)nn2c1C	/	.	.	/	.
Cc1[nH][nH]c(=O)c1C(c1c(C)[nH][nH]c1=O)c1cn(Cc2ccc(F)cc2)c2ccccc12	?	8.9µM	?	.	.
COc1ccc(Nc2nc(S(=O)(=O)c3ccc(C)cc3)c(Cl)s2)cc1	?	.	.	?	10µM[quencher]
O=C1C(C2=NC(C(=O)O)C3C(=O)N(c4ccccc4)C(=O)C23)=C(O)c2ccccc21 (centres undefined)	11µM	.	.	13µM	.
COCCn1cnc2c1-c1ccc(OC)c(c1)OC/C=C\COc1cccc-2c1	.	/	/	.	/
O=C(N/N=C/c1cccnc1)c1ccc2c(c1)OCCO2	?	.	.	14µM	.
O=C1C=CC2(OCCCO2)C(Br)=C1CO	?	16µM	?	?	.
Cc1ccccc1C(=O)N/N=C/c1cccc2ccccc12	.	/	/	.	/
CCOC(=O)c1ccc(OCCOc2cccc(C)c2)cc1	.	/	/	.	/
C(=C\c1ccco1)/c1ccc2ccccc2n1	.	32µM	?	.	.
O=C(/C=C\Nc1ccccc1Br)c1ccc2c(c1)OCO2	5.01µM	?	?	?	?
Cc1cc(C)n(-c2ccc(C(=O)Nc3ccc(S(=O)(=O)NCc4ccco4)cc3)cc2)n1	?	.	.	16µM	?
CCN(c1ccccc1)S(=O)(=O)c1nnc(NC(=O)c2ccccc2)s1	/	16µM	.	/	.
SMILES	RORg inh	Tau ThT inhib	Tau FP inhib	VP16 counter	Tau fluor counter
COc1ccc(/C=N/NC(=O)c2ccc(N3CCCC3=O)cc2)cc1	.	/	/	.	/
CCCC(=O)N(c1ccc2oc(-c3ccccc3)c(C(=O)OCC)c2c1)S(=O)(=O)c1ccc(C)cc1	/	.	.	/	.
COc1cccc(C2CC(=O)Nc3c2c(=O)nc2c(C)cccn32)c1 (centres undefined)	/	.	.	/	.
CCc1cccc(C)c1NC(=O)Cn1c(=O)cc(C)c2c(C)nn(-c3cccc(F)c3)c21	/	.	.	/	.
C[C@H](NC(=O)c1nc[nH]c1C(=O)N[C@@H](C)C(=O)OCc1ccccc1)C(=O)OCc1ccccc1	12.6µM	/	/	?	/
CCN(CC)CCCNc1nc(-n2nc(C)cc2C)nc2sc3c(c12)CC(C)(C)OC3	13µM	.	.	?	.
COc1ccc(/C=C/C(=O)Nc2ccccc2)cc1OC	.	.	.	.	.
CCCOc1ccc(C(=O)C(c2ccccc2)N2CCOCC2)cc1 (centres undefined)	.	.	.	.	.
CC1(C)Cc2c(sc3[nH]c(=S)n(Cc4ccccc4)c(=O)c23)CO1	.	?	.	0.891µM	.
CC(C)OC(=O)c1ccc(NC(=O)c2cncc(Br)c2)cc1	?	.	.	.	?
C=CC1=C2C=C(C3CC3)N(C3CCCCC3)C=C2C(=O)C(C)(OC(=O)c2ccco2)C1=O (centres undefined)	/	.[11.5 µM]	.[11.6 µM]	/	.[11.6 µM]
CC1(C(=O)Nc2nnc(SCc3ccccc3)s2)Cc2ccccc2C(=O)O1 (centres undefined)	10µM	.	.	.	.
CCOc1ccc2nc(N3C(=O)/C(=C/c4ccc(Cl)cc4)NC3=S)sc2c1	1.12µM	4.47µM	.	1.58µM	?
O=C(CSC1=N/C(=C/c2ccco2)C(=O)N1c1ccc(OC(F)F)cc1)NC1CCS(=O)(=O)C1 (centres undefined)	.	28.2µM	?	?	.
Cc1ccc(/C=C/C(=O)Nc2ccc(N(C)C)cc2)o1	.	8.9µM	.	.	.
COc1ccc(-c2cn3nc(N4CCC(C(=O)Nc5cccc(OC)c5)CC4)sc3n2)cc1	/	?	.	/	.
CCOC(=O)c1nnc2c(-c3ccc(Cl)cc3)c(C)nn2c1C	/	7.9µM	.	/	.
O=C(/C=C/c1ccccc1O)c1ccco1	7.94µM	/	/	11.2µM	/
CCN(CC(=O)NC(C)C)Cc1nc2sc3c(c2c(=O)[nH]1)CCC3	1.1µM	.	.	4.5µM	.
Cc1ccc(N=Cc2cccc(O)c2O)c(C)c1	10µM	3.2µM	8.9µM	?	?
FC(F)(F)c1cccc(Nc2c3c(nc4ccc(Cl)cc24)CCC3)c1	/	.	.	/	?
COc1c(O)cc2c(=O)oc3c(OC)c(O)cc4c(=O)oc1c2c34	.	?	.	.	.
O=C1CC(c2ccc(Cl)cc2)CC(=O)C1CS(=O)(=O)c1ccccc1 (centres undefined)	.	?	.	.	.
O=C(O)Cn1nnc(-c2ccc(OCc3cccc(C(F)(F)F)c3)cc2)n1	/	.	.	/	.
CC1CC1C(=O)Nc1nc(-c2ccccc2)cs1 (centres undefined)	.	.	.	.	.
Cc1cccc(Cn2c(-c3cccc(Br)c3)nc3ccccc32)c1	/	.	.	/	.
COc1ccc(/C=C(\NC(=O)c2ccc([N+](=O)[O-])cc2)C(=O)NCCCN2CCOCC2)cc1	.	/	/	.	/
O=C1c2cccc3cccc(c23)C(=O)N1c1ccncc1	.	.	.	.	.
S=c1[nH]nc(-c2cccnc2)n1/N=C/c1cccs1	?	.	.	.	.
